An excerpt weighted towards active compounds, which were near 6.3% of everything screened.
Spn MK inh: blocks S. pneumoniae mevalonate kinase. purified MK, PK/LDH-coupled NADH absorbance 340 nm. inhibition, % at 10 µM. 0.48% of 65,000 active;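 active = ranked among the strongest by inhibition in the single 10 µM screen, a fixed top-ranked set picked for dose follow-up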
Spn PMK inh: S. pneumoniae PMK inhibition | purified PMK, PK/LDH-coupled NADH absorbance 340 nm | inhibition, % at 10 µM | 0.49% of 65,000 active;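 active = top-ranked compounds by inhibition in the single 10 µM screen, taking a fixed number of the strongest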;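 note: 0% = full reaction with DMSO carrier and 100% = background rate without enzyme reaction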
NADH enzymes: inhibitors of enzymes used to reach an NAD/NADH endpoint. coupled PK/LDH NADH assays, four targets. IC50, µM (titrated, usually from 10 µM), for inactives: at the highest dose inhibition. 0.02% of 65,000 active;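 active = single-dose screening hits from any of four coupled enzyme assays that gave an IC50 when retested across doses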;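 note: the DPM-DC format reads NADH fluorescence rather than 340 nm absorbance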
Autofluor 339: intrinsic fluorescence of library compounds, ex339/em460 – biochemical, MLSMR library, data from DPM-DC assay, artefact control, profiling panel; compound autofluorescence, ex339/em460 nm, NADH buffer; stronger effect = higher value; 1 = no-compound wells, NADH background; fluorescence fold increase at 10 µM; 5.5% of 65,000 active;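 active = at 10 µM, mean starting fluorescence two-fold or more over control wells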;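 note: signal is the first read of a kinetic run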
A340 absorber: compounds absorbing at 340 nm; 65,000 tested, under 10 active; compound absorbance at 340 nm, fold over control; fold change at 10 µM;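 active = at 10 µM dose, initial 340 nm absorbance at least 2 fold that of control wells; inactive = change under 2 fold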;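 note: initial absorbance extrapolated from kinetic A340 decline of NADH oxidation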
Spn DPM-DC inh: S. pneumoniae DPM-DC inhibition | purified DPM-DC, PK/LDH coupled NADH fluorescence | calls only at 10 µM | 0.49% of 65,000 active | AID 556;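 active = the 320 compounds with the highest percent inhibition in the single-dose primary screen, excluding strongly autofluorescent ones, cut at about 32% in these data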;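 note: kinetic rate of NADH fluorescence loss reporting ADP formed by the decarboxylase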
The depositor's hits bear a star; i = inactive; · = not tested or not shown; + = active, no number.

SMILES	Spn MK inh	Spn PMK inh	NADH enzymes	Autofluor 339	A340 absorber	Spn DPM-DC inh
CC(=O)Nc1ccc2oc(-c3cc(F)c(F)cc3Cl)nc2c1	6	2	4%	3.8*	1.1	·
O=C(CSc1nnc(CNC(=O)c2ccccc2F)o1)c1ccccc1	0	12	4%	1.1	1	i
c1csc(-c2ncc3ccccn23)c1	6	12	9%	3.4*	1.2	·
CC(Sc1ncc(C#N)c(N)n1)C(=O)Nc1ccccc1 (stereo not given)	0	26*	9%	1.1	1	i
Cc1ccccc1-c1ccc(Nc2ccc(N3CCOCC3)cc2)nn1	6	0	2%	1.1	1.1	i
CC(C)(C)NC(=O)CN(C(=O)CS(=O)CC(=O)Nc1ccc(F)cc1)c1ccccc1 (stereo not given)	6	14	7%	1.1	0.99	i
CNC(=O)c1cc2cc(OC)ccc2oc1=N	0	0	4%	2.5*	1.1	i
COc1ccc2nc(C)cc(C(=O)O)c2c1	3	4	4%	3.8*	1	·
CN(CCO)C(=O)CCC(=O)Nc1ccc(S(N)(=O)=O)cc1	10	8	6%	1	1	i
CCCn1cnc2c(cnn2-c2ccc(F)cc2)c1=O	6	27*	4%	1	0.97	i
COc1ccc2[nH]c(=O)c(CN(Cc3cccnc3)C(=O)Nc3ccccc3)cc2c1	4	13	12%	2.5*	1.1	i
CCn1c(SCC(=O)NC2CCCCC2)nnc1-c1cccs1	11	10	7%	1.1	0.98	i
COCCNC(=O)c1ccc2c(c1)NC(=O)CS2	8	27*	12%	1	1	i
O=C(c1n[nH]c(=O)c2ccccc12)N1CCN(C2c3ccccc3-c3ccccc32)CC1	1	29*	12%	0.97	0.99	i
Cc1cc(C)n(-c2ccc(C(=O)Nc3nnc(C4CC4)s3)cc2)n1	1	15	8%	0.94	1.1	i
Cc1n[nH]c(C)c1S(=O)(=O)N1CCN(C2CCCCC2)CC1	1	4	2%	1	1	i
Cc1cc(NC(=O)c2cncc(Br)c2)n(-c2ccccn2)n1	14	12	9%	1.1	1.1	i
CC1CN(C2CCN(C(=O)c3ccccc3)CC2)CC(C)O1 (stereo not given)	33	3	12%	1.1	1	i
O=C(CNS(=O)(=O)c1cccs1)N1CCc2ccccc2C1	1	6	2%	1.1	1	i
CN1C(=C2C(=O)OC(C)(C)OC2=O)Sc2ccccc21	0	7	5%	1	1.1	i
Cc1ccc2c(c1)c1ncnc(N3CCOCC3)c1n2C	8	2	5%	3.8*	1	·
Cc1cccn2c(=O)c3cc(C(=O)NC4CCCCC4)c(=N)n(CCN4CCOCC4)c3nc12	0	9	3%	1.1	1	i
O=c1nc(-c2ccccc2)cc(-c2ccccc2)[nH]1	0	5	3%	2.2*	1.1	·
Cn1cccc1Cc1nnc(SCC(=O)N2CCN(c3ccccc3)CC2)n1-c1ccc(F)cc1	6	8	5%	1.1	1	i
COc1ccc(CNc2oc(-c3ccccc3)nc2C#N)cc1	3	0	1%	2	1	·
SMILES	Spn MK inh	Spn PMK inh	NADH enzymes	Autofluor 339	A340 absorber	Spn DPM-DC inh
COc1cccc(-c2nc(CS(=O)CC(=O)NCc3ccc4c(c3)OCO4)c(C)o2)c1 (stereo not given)	3	6	4%	1.1	1	i
O=C(NCc1ccco1)Nc1ccc(Br)cc1	7	14	8%	1.1	1	i
CCCCn1c(NC(C)=O)c(C#N)c2nc3ccccc3nc21	11	15	13%	3.8*	1.1	·
CC(C)Sc1nc(-c2cccs2)nc2c1c(=O)n(C)c(=O)n2C	8	14	9%	1.4	1.1	i
CC(=O)Nc1cccc(NC(=O)CSc2nnc(Cc3cccn3C)n2-c2ccc(C)cc2)c1	9	10	12%	1.8	1	i
O=C(Nc1ccc2nc(-c3ccco3)c(-c3ccco3)nc2c1)N1CCCCCC1	16	9	19%	2.7*	1.1	+
O=C(COc1ccc2oc(-c3ccccc3)cc(=O)c2c1)NCc1ccco1	5	10	8%	3.9*	1.1	·
Cc1cccn2c(=O)c3cc(C#N)c(=NC(=O)c4ccncc4)n(Cc4ccco4)c3nc12	11	13	3%	2.7*	1	·
Fc1cccc(-n2c(-c3ccco3)nc3nc4ccccc4nc32)c1	3	7	5%	3.6*	1.1	·
COc1cc(OC)cc(C(=O)Nc2ccc(-c3nc4ccccc4o3)cc2)c1	2	0	1%	2.2*	1.1	·
Cc1cc(C)n(C(=O)c2ccc(S(=O)(=O)NCC3CCCO3)cc2)n1 (stereo not given)	10	8	7%	1.1	1	i
NC(=O)c1oc2ccc(Cl)cc2c1N	7	11	9%	3.9*	1.1	·
C=CCn1c(=N)c(C(=O)OCC)cc2c(=O)n3cc(C)ccc3nc21	5	0	3%	2.1*	1	·
CCOc1ccc(-c2nc(C#N)c(N3CCN(Cc4ccccc4)CC3)o2)cc1	9	7	6%	1.8	1.1	i
COc1ccccc1Oc1c(C)oc2c(CN3CCN(C)CC3)c(O)ccc2c1=O	6	7	7%	3.8*	1.1	·
CCOC(=O)CSc1nc2ccccc2c(=O)n1CC1CCCO1 (stereo not given)	0	11	4%	1.2	1.1	i
COCc1c(C)cc(C)c(/C=N/O)c1C	6	5	4%	1.1	1.1	i
CN(C)CCNC(=O)c1coc(=O)c(Br)c1	9	10	10%	3.7*	1.1	·
CCCN(CCC)CCNC(=O)c1cc2c(=O)n(C)c3ccccc3c2n1C	5	10	4%	1.6	1	·
COCCn1c(N)c(C(=O)NCc2cccs2)c2nc3ccccc3nc21	4	8	6%	3.7*	1.1	·
Cc1cc2ccccc2n1CCNC(=O)c1cccs1	3	2	2%	1.1	1	i
CN1CCN(c2ncnc3c2[nH]c2ccc(F)cc23)CC1	8	0	4%	2.3*	1.1	·
O=C(NCc1cccnc1)c1cnc2sccn2c1=O	2	0	1%	2.2*	1.2	·

Screens deposited in PubChem BioAssay by SRMLSC.
